Where “and” joins values, the source holds several entries; their conditions need not be identical. Equal entries are not always repeated. Records with an inconclusive call do not appear. Where a call stands in place of a potency, no number is given. Calls of active or inactive are those of the source. Calls come from the whole dose curve; as a rule, active = well fitted cell-killing curve with a large enough effect in the repeat runs; inconclusive = weak or mixed curves, or effect the other way; inactive = no such curve, though single readings can be large or run the other way.
Potency is the fitted concentration of half-maximal effect.

The nature of the test: qHTS assay to identify small molecule agonists of the estrogen receptor alpha (ER-alpha) signaling pathway in the presence of an antagonist - cell viability counter screen (AID 1259386).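 Note: cells exposed to compounds for 22 h at 37 °C before the viability read; nearly all actives have a fitted effect of over 30% in size.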 The following applies: VM7Luc4E2 viability, CellTiter-Fluor fluorescence, 22 h; series mostly up to 92.4 µM. An excerpt: National Center for Advancing Translational Sciences [NCATS]
NIH Chemical Genomics Center [NCGC]
U.S. Environmental Protection Agency [EPA]
National Institutes of Environmental Health Sciences [NIEHS]
National Toxicology Program [NTP]
U.S. Food and Drug Administration [FDA]
Estrogen receptor (ER), a member of nuclear hormone receptor plays an important role in development, metabolic homeostasis and reproduction. Two subtypes of ER, ER-alpha and ER-beta, have similar expression patterns with some uniqueness in both types. Endocrine disrupting chemicals (EDCs) and their interactions with steroid hormone receptors like ER causes disruption of normal endocrine function. Therefore, it is important to understand the effect of environmental chemicals in ER signaling pathway. For identifying ER agonists, VM7Luc4E2 cell line has been used in the current assay.
VM7Luc4E2 cell line (provided by Denison MS, University of California) endogenously expresses full-length ER-alpha and is stably transfected with a plasmid containing four estrogen responsive elements (ERE) upstream of a luciferase reporter gene. This current screening for measuring luciferase reporter gene activity using VM7Luc4E2 cells against Tox21 10K library collection is a confirmation study on agonist mode screening in presence of ER-antagonist (ICI-182,780) at 10.0nM final concentration. The cytotoxicity of the compounds was tested in parallel by measuring the cell viability using CellTiter-Fluor assay system (Promega, Madison, WI) in the same wells.
Tox21 Assay Protocol Summary:
VM7Luc4E2 cells were cultured in phenol red free assay medium containing 10% charcoal stripped FBS for 5 days prior to the assay. The cells were dispensed at 4,000 cells in 4uL of assay medium per well into white wall/solid-bottom 1536-well plates (Corning Life Sciences, Corning, NY) using a Multidrop Combi (Thermo Fisher Scientific Inc., Waltham, MA) dispenser. After the assay plates were incubated at 37C and 5% CO2 for 24hr, 1uL of 10.0nM (final concentration) ICI-182,780 or assay buffer was added using two separate tips of Flying Reagent Dispenser (FRD, Aurora Discovery, San Diego, CA). Then 23nL of compounds dissolved in DMSO at 15 concentrations and positive controls or DMSO only was transferred to the assay plates by a Pintool station (Wako, San Diego, CA). The assay plates were incubated at 37C and 5% CO2 for 22hr. After 21hr incubation at 37C, 1uL/well CellTiter-Fluor reagent (Promega Corporation, Madison, WI) was added to each well using FRD and after 1hr incubation at 37C and 5% CO2, the fluorescence signal was measured on ViewLux plate reader (PerkinElmer, Shelton, CT).
Take `c1ccc2c(c1)ccc1ncccc12`: the Potency entry was “inactive”.
The entry for `CN(C)C` is “inactive”; for `Cc1ccc(C(C)(C)C)cc1` it is “inactive”.
Take `CCCCCC1C(=O)CCC1CC(=O)OC` (stereo not given): the Potency entry is “inactive”.
As for `CC/C(=C(/CC)c1ccc(O)cc1)c1ccc(O)cc1`, the entry is “inactive”; as for `O=C(O)c1ccc(O)cc1`, “inactive”; as for `Oc1ccc(C(c2ccc(O)cc2)C(Cl)(Cl)Cl)cc1`, “inactive”.
As for `C1CN(SSN2CCOCC2)CCO1`, the entry is “inactive”; as for `CCCCCCC(C)O` (stereo not given), “inactive”.
The entry for `CN(Cc1cnc2nc(N)nc(N)c2n1)c1ccc(C(=O)N[C@@H](CCC(=O)O)C(=O)O)cc1` is “inactive”; for `C=CC(C)(O)CCC=C(C)C` (stereo not given) it is “inactive”.
Take `Cc1ccc(N)c([N+](=O)[O-])c1`: the Potency entry is “inactive”.
The entry for `CCCOCCO` is “inactive”; for `c1ccc2c(c1)[nH]c1ccccc12` it is “inactive”.
The entry for `CC1(C)OC(=O)NC1=O` is “inactive”.
With `NC[C@H](O)c1ccc(O)c(O)c1`, the Potency entry was “inactive”.
As for `CCOC(=O)C(C)Oc1ccc(Oc2cnc3cc(Cl)ccc3n2)cc1` (stereo not given), the entry is “inactive”.
For `CN(C)/N=N/c1nc[nH]c1C(N)=O`, the Potency entry was “inactive”.
As for `C=CCNCC=C`, the entry is “inactive”; as for `CC1(C)O[C@@H]2C[C@H]3[C@@H]4C[C@H](F)C5=CC(=O)C=C[C@]5(C)[C@@]4(F)[C@@H](O)C[C@]3(C)[C@]2(C(=O)CO)O1`, “inactive”; as for `C=CN1CCCC1=O`, “inactive”.
The entry for `C=C[Si](OCCOC)(OCCOC)OCCOC` is “inactive”.
The entry for `Nc1cc(Cl)c(N)c(Cl)c1` is “inactive”; for `C/C=C/C(=O)N(CC)c1ccccc1C` it is “inactive”.
Take `COc1ccc(-c2coc3cc(O)cc(O)c3c2=O)cc1`: the Potency entry is “inactive”.
The entry for `CC(C)[N+](C)(CCOC(=O)C1c2ccccc2Oc2ccccc21)C(C)C` is “inactive”; for `Nc1ccc2c(O)cc(S(=O)(=O)O)cc2c1` it is 48.6 µM (active) and 21.7 µM (active).
Consider `CCCCCCCCCCCCO`, for which the Potency result was “inactive”.
The entry for `ClC/C=C/CCl` is “inactive”; for `Cc1ccc([N+](=O)[O-])c(C)c1` it is “inactive”; for `CC1(C)C(C=C(Cl)Cl)C1C(=O)OCc1cccc(Oc2ccccc2)c1` (stereo not given) it is “inactive”.
As for `Clc1ccc(Sc2cc(Cl)c(Cl)cc2Cl)cc1`, the entry is “inactive”.
As for `C=C1C[C@H]2[C@@H]3C=C(C)C4=CC(=O)CC[C@]4(C)[C@H]3CC[C@]2(C)[C@@]1(OC(C)=O)C(C)=O`, the entry is “inactive”; as for `CCCCCC=O`, “inactive”; as for `NCCOCCO`, “inactive”.
Take `COC(=O)C(C)Oc1ccc(Oc2ncc(C(F)(F)F)cc2Cl)cc1` (stereo not given): the Potency result is “inactive”.
As for `CCO[Si](CCCNC(N)=O)(OCC)OCC`, the entry is “inactive”; as for `IC(I)I`, “inactive”; as for `CCCCCCCCCCCCCO`, “inactive”.
The entry for `CCCCCCOCCOCCO` is “inactive”.

(Values after PubChem BioAssay (Tox21).)
